# Measurements taken from PMC5540273 (PLoS ONE, 2017).
# System: CAMK4
# Details: concentration: 1 μM, replicates: in singlicate; n = 1
# 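Further: KINOMEscan kinase panel screen.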
row,Structure (SMILES),%Inh
1,Cc1nccc(-c2c(-c3ccc(F)cc3)ncn2CCCN2CCOCC2)n1.Cl [SB-282975],6%
2,O=C1NC(=O)C(c2ccc(Cl)cc2)=C1Nc1cccc(Cl)c1 [SB-317651],29%
3,Cc1ccc(NC(=O)Nc2ccccc2)cc1-c1ccc(C(=O)Nc2ccncc2)cc1 [GSK1398471],0%
4,O=C(Nc1n[nH]c2nc(-c3cccs3)c(Br)cc12)C1CCCC1 [SB-743341],0%
5,COC(=O)C(NC(=O)NC1CCN(c2ccnc(Nc3ccc(F)cc3)n2)C1)c1ccccc1 (centres unmarked) [GSK1379712],0%
6,CC(=O)c1cccc(NC(=O)NC2CCN(c3ccnc(Nc4ccc(F)cc4)n3)C2)c1 (centres unmarked) [GSK1379710],0%
7,CCc1ccc(-c2ccc3c(c2)-c2n[nH]cc2S(=O)(=O)N3C)cc1,11%
8,O=C(Nc1n[nH]c2nc(-c3cccs3)c(Br)cc12)C1CC1 [SB-735297],0%
9,COC(=O)C(Cc1ccccc1)NC(=O)NC1CCN(c2ccnc(Nc3ccc(F)cc3)n2)C1 (centres unmarked) [GSK1379714],9%
10,CC(C)c1ccc(O)cc1Nc1ccnc2ccc(C(F)(F)F)cc12 [GW482059],14%
11,Cc1ccc(NC(=O)c2ccc(Cl)cc2)cc1-c1ccc(C(=O)Nc2ccncc2)cc1 [GSK1398467],0%
12,CC(C)c1cc(-c2ccc3c(N)n[nH]c3c2)nc(N)n1 [GSK2250882],0%
13,Cn1cnc2c(N)ncnc21 [SKF-97623],7%
14,COc1ccc(Nc2nccc(N3CCC(NC(=O)C(C)c4ccc(Cl)cc4)C3)n2)cc1 (centres unmarked) [GSK1379735],0%
15,COc1ccc(Nc2nccc(-c3ccc(NC(=O)c4cc5cc(F)ccc5[nH]4)cc3)n2)cc1 [GSK1229496],0%
16,CNc1nc(-c2ccc3c(N)n[nH]c3c2)cc(N2C[C@@H](C(=O)NC3CCCCC3)OC[C@H]2C)n1 [GSK2375584],0%
17,Cc1ccccc1-c1cc(-c2c[nH]nc2-c2ccccn2)ccn1 [GW680061],0%
18,CCn1c(-c2ccccc2)nc2cnccc21 [SB-733416],13%
19,c1ccc(-c2ccnc3[nH]ccc23)cc1 [SB-693578],0%

row,Structure (SMILES),%Inh
1,CC(=O)c1c(C)c2cnc(Nc3ccn(C)n3)nc2n(C2CCCC2)c1=O,0%
2,O=C(Nc1n[nH]c2cc(-c3ccsc3)ccc12)C1CC1 [SB-732932],0%
3,CSc1ccc(-c2nc3n(c2-c2ccncc2)CCC3)cc1 [SKF-105561],30%
4,O=C(Nc1n[nH]c2nc(-c3ccco3)c(Br)cc12)C1CCN(Cc2ccccc2)C1.O=C(O)[C@H](O)[C@@H](O)C(=O)O (centres unmarked) [SB-742034],0%
5,CNc1nc(-c2ccc3c(N)n[nH]c3c2)cc(N2C[C@@H](C(=O)Nc3ccccc3)CC[C@H]2C)n1 [GSK2298859],0%
6,Cn1cncc1C(=O)NC1CCN(c2ccnc(Nc3ccc(F)cc3)n2)C1 (centres unmarked) [GSK1379717],0%
7,O=c1cc(N2CCOCC2)nc2n(Cc3ccccc3F)ccn12 [GSK2297428],0%
8,CCCCc1nn2ncccc2c1-c1ccnc(NC2CC2)n1 [GW684374],0%
9,O=C1NC(=O)C(c2ccc(Cl)cc2)=C1Nc1ccc(O)cc1 [SB-340867],0%
10,COc1ccc(Nc2nccc(NCCNC(=O)Nc3cc(C)ccc3C)n2)cc1 [GSK1379899],0%
11,CC[C@@H]1CO[C@H](C(=O)Nc2ccccc2)CN1c1cc(-c2ccc3c(N)n[nH]c3c2)nc(NC)n1 [GSK2376236],0%
12,COc1cccc(CNC(=O)NC2CCN(c3ccnc(Nc4ccc(F)cc4)n3)C2)c1 (centres unmarked) [GSK1379723],0%
13,Cc1ccc(NC(=O)Nc2ccc(Cl)c(C(F)(F)F)c2)cc1-c1ccc(C(=O)Nc2ccncc2)cc1 [GSK1398470],0%
14,Nc1ncnc2occ(-c3ccc4c(c3)CCN4C(=O)Cc3cc(F)ccc3F)c12 [GSK2645446],0%
15,Fc1ccc(-c2nc3n(c2-c2ccncc2)CCS3)cc1 [GI98581],0%
16,Cc1ccc(NC(=O)Nc2ccccc2F)cc1-c1ccc(C(=O)Nc2ccncc2)cc1 [GSK1398477],5%
17,Cc1c(Cn2c(C)c(C)n3c(=O)cc(N4CCOCC4)nc23)cccc1C(F)(F)F [GSK2328680],0%
18,COc1ccc(Nc2nccc(N3CCC(NC(=O)c4cc5ccccc5s4)C3)n2)cc1 (centres unmarked) [GSK1379738],0%

# System: CAMKK1
# Details: concentration: 1 μM, replicates: in singlicate; n = 1
row,Structure (SMILES),%Inh
1,Cc1nccc(-c2c(-c3ccc(F)cc3)ncn2CCCN2CCOCC2)n1.Cl [SB-282975],9%
2,O=C1NC(=O)C(c2ccc(Cl)cc2)=C1Nc1cccc(Cl)c1 [SB-317651],7%
3,Cc1ccc(NC(=O)Nc2ccccc2)cc1-c1ccc(C(=O)Nc2ccncc2)cc1 [GSK1398471],0%
4,O=C(Nc1n[nH]c2nc(-c3cccs3)c(Br)cc12)C1CCCC1 [SB-743341],7%
5,COC(=O)C(NC(=O)NC1CCN(c2ccnc(Nc3ccc(F)cc3)n2)C1)c1ccccc1 (centres unmarked) [GSK1379712],25%
6,CC(=O)c1cccc(NC(=O)NC2CCN(c3ccnc(Nc4ccc(F)cc4)n3)C2)c1 (centres unmarked) [GSK1379710],26%
7,CCc1ccc(-c2ccc3c(c2)-c2n[nH]cc2S(=O)(=O)N3C)cc1,10%
8,O=C(Nc1n[nH]c2nc(-c3cccs3)c(Br)cc12)C1CC1 [SB-735297],0%
9,COC(=O)C(Cc1ccccc1)NC(=O)NC1CCN(c2ccnc(Nc3ccc(F)cc3)n2)C1 (centres unmarked) [GSK1379714],19%
10,CC(C)c1ccc(O)cc1Nc1ccnc2ccc(C(F)(F)F)cc12 [GW482059],0%
11,Cc1ccc(NC(=O)c2ccc(Cl)cc2)cc1-c1ccc(C(=O)Nc2ccncc2)cc1 [GSK1398467],0%
12,CC(C)c1cc(-c2ccc3c(N)n[nH]c3c2)nc(N)n1 [GSK2250882],0%
13,Cn1cnc2c(N)ncnc21 [SKF-97623],0%
14,COc1ccc(Nc2nccc(N3CCC(NC(=O)C(C)c4ccc(Cl)cc4)C3)n2)cc1 (centres unmarked) [GSK1379735],18%
15,COc1ccc(Nc2nccc(-c3ccc(NC(=O)c4cc5cc(F)ccc5[nH]4)cc3)n2)cc1 [GSK1229496],0%
16,CNc1nc(-c2ccc3c(N)n[nH]c3c2)cc(N2C[C@@H](C(=O)NC3CCCCC3)OC[C@H]2C)n1 [GSK2375584],21%
17,Cc1ccccc1-c1cc(-c2c[nH]nc2-c2ccccn2)ccn1 [GW680061],0%
18,CCn1c(-c2ccccc2)nc2cnccc21 [SB-733416],0%
19,c1ccc(-c2ccnc3[nH]ccc23)cc1 [SB-693578],10%

row,Structure (SMILES),%Inh
1,CC(=O)c1c(C)c2cnc(Nc3ccn(C)n3)nc2n(C2CCCC2)c1=O,7%
2,O=C(Nc1n[nH]c2cc(-c3ccsc3)ccc12)C1CC1 [SB-732932],9%
3,CSc1ccc(-c2nc3n(c2-c2ccncc2)CCC3)cc1 [SKF-105561],0%
4,O=C(Nc1n[nH]c2nc(-c3ccco3)c(Br)cc12)C1CCN(Cc2ccccc2)C1.O=C(O)[C@H](O)[C@@H](O)C(=O)O (centres unmarked) [SB-742034],20%
5,CNc1nc(-c2ccc3c(N)n[nH]c3c2)cc(N2C[C@@H](C(=O)Nc3ccccc3)CC[C@H]2C)n1 [GSK2298859],21%
6,Cn1cncc1C(=O)NC1CCN(c2ccnc(Nc3ccc(F)cc3)n2)C1 (centres unmarked) [GSK1379717],30%
7,O=c1cc(N2CCOCC2)nc2n(Cc3ccccc3F)ccn12 [GSK2297428],5%
8,CCCCc1nn2ncccc2c1-c1ccnc(NC2CC2)n1 [GW684374],0%
9,O=C1NC(=O)C(c2ccc(Cl)cc2)=C1Nc1ccc(O)cc1 [SB-340867],0%
10,COc1ccc(Nc2nccc(NCCNC(=O)Nc3cc(C)ccc3C)n2)cc1 [GSK1379899],13%
11,CC[C@@H]1CO[C@H](C(=O)Nc2ccccc2)CN1c1cc(-c2ccc3c(N)n[nH]c3c2)nc(NC)n1 [GSK2376236],5%
12,COc1cccc(CNC(=O)NC2CCN(c3ccnc(Nc4ccc(F)cc4)n3)C2)c1 (centres unmarked) [GSK1379723],79%
13,Cc1ccc(NC(=O)Nc2ccc(Cl)c(C(F)(F)F)c2)cc1-c1ccc(C(=O)Nc2ccncc2)cc1 [GSK1398470],0%
14,Nc1ncnc2occ(-c3ccc4c(c3)CCN4C(=O)Cc3cc(F)ccc3F)c12 [GSK2645446],0%
15,Fc1ccc(-c2nc3n(c2-c2ccncc2)CCS3)cc1 [GI98581],8%
16,Cc1ccc(NC(=O)Nc2ccccc2F)cc1-c1ccc(C(=O)Nc2ccncc2)cc1 [GSK1398477],15%
17,Cc1c(Cn2c(C)c(C)n3c(=O)cc(N4CCOCC4)nc23)cccc1C(F)(F)F [GSK2328680],0%
18,COc1ccc(Nc2nccc(N3CCC(NC(=O)c4cc5ccccc5s4)C3)n2)cc1 (centres unmarked) [GSK1379738],11%
